# High-throughput results as filed in PubChem.
# GLS inhibitor: glutaminase GLS (human) inhibition; Potency, µM (highest dose often 45.5 µM), inactives show at the top dose activity change, negative = inhibition, actives largely listed as inhibitors; GLS enzymatic activity, qHTS titration; O94925; hit rate 0.21% among 410,000; further: potency means the concentration at half of the fitted maximal effect; on the % scale 0 is the no-effect control and ±100 the full control effect
#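 Assay buffer: 45 mM KH2PO4 pH 8.2, 0.02% Tween-20. hKGA acts on L-glutamine (1 mM solution added); product glutamate is reported by an oxidase/peroxidase Amplex Red coupling, with fluorescence taken at baseline and 30 min.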
# TCR activator: activates T cell receptor signaling; primary human leukocytes, anti-CD3, IL-2 HTRF, 48 h; Potency, µM (series often up to 9.22 µM), for the others: top-dose activation of IL-2 secretion, usual class: activators; 330,000 tested, under 10 active; AID 504894; further: % of control where 0% means no effect
#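 Readout: HTRF IL-2, Eu-cryptate/d2 antibody pair, 320nm excitation, 665nm emission. Stimulus: a-CD3 beads, no co-stimulation. Cells: primary human leukocytes. Exposure: 48 hr with compound.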
# TSHR antagonist: human thyrotropin receptor antagonism; P16473; TSHR-expressing cells, TSH-stimulated cAMP HTRF, 2 h; active compounds read low; activity change, negative = inhibition, % at 11.5 µM; hit rate 0.2% among 330,000; AID 504810;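 active means activity change below a set negative limit, meaning inhibition stronger than a set level, cut at about -70% in these data; inconclusive means activity change between two set negative limits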; further: on the % scale 0 is the no-effect control and ±100 the full control effect
# Target sequence (P16473 whole entry, looked up): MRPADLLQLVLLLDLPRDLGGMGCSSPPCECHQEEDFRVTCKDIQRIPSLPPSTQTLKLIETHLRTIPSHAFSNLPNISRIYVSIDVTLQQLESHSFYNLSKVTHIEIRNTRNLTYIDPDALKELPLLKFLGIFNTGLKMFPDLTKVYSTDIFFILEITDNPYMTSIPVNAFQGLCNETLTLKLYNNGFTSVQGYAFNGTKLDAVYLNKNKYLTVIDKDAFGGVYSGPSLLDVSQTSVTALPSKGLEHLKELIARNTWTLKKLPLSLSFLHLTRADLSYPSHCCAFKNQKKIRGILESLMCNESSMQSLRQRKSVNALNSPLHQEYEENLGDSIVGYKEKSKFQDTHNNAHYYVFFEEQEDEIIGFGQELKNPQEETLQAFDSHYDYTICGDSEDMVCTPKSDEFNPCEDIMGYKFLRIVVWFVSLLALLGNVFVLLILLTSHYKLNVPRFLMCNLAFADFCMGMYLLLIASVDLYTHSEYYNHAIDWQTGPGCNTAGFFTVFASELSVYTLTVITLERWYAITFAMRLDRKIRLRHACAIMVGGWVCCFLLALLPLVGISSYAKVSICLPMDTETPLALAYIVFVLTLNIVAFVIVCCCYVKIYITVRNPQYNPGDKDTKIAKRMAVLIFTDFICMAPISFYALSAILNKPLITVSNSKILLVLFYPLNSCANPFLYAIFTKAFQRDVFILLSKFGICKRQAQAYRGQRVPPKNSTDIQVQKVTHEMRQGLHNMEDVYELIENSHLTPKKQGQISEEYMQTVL
#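 Antagonism was scored as loss of TSH-driven cAMP in TSHR cells, stimulated with 4nM TSH (EC80) for 2 hours at 37 deg C and detected by homogeneous HTRF competition immunoassay.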
# BRCA1 expr up: increases BRCA1 expression; MCF7-BRCA1-FFLuc reporter, luminescence, 48 h; response scale: scaled: vehicle 0%, 10 µM genistein 100%; Potency, µM (titrated, usually from 46.1 µM), inactives show at the top dose activation, actives largely listed as activators; hit rate 1.1% among 380,000; further: potency means the concentration at half of the fitted maximal effect; nearly all actives have a fitted effect of over 80% in size
#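 48 h compound treatment of MCF7-BRCA1-FFLuc cells (phenol-red free MEM, 37 °C), then 15 min with luciferase substrate and luminescence imaging.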
# p53 reactivation: mutant p53 re-activation in reporter cells; H1299 p53-A138V BP100-luciferase reporter, luminescence, 24 h; Potency, µM (series often up to 92.2 µM), for inactives: at the highest dose activity change, positive = activation, usual class: activators; AID 504706; hit rate 0.063% among 320,000; further: potency means the concentration at half of the fitted maximal effect; % of control where 0% means no effect; nearly all actives have a fitted effect of over 45% in size
#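 p53-null H1299 cells stably carrying temperature-sensitive p53-A138V and a BP100-luciferase reporter were pinned with compounds (4-point, 1:5 series) and held 24 hrs at 37 deg C. Luminescence was read 10 min after detection reagent.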
# N370S GC: N370S glucocerebrosidase modulation, Gaucher chaperone candidate. hit rate 0.092% among 330,000. N370S GC spleen homogenate, 4MU-glucoside fluorescence. P04062. Potency, µM (doses to about 59.4 µM), inactives show top-dose activity change, negative = inhibition, actives largely listed as inhibitors;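 further: potency means the concentration at half of the fitted maximal effect; 0% = full enzyme activity and -100% = no enzyme basal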
# * hit, by the source's call; ? = inconclusive; · = no result given; [ ] = another dose, or the depositor's remark. Compounds with a hit are over-represented: about 1.4% of the library has one in this group of screens. Unless noted, the call rests on the fitted dose curve; in most records, active means well fitted curve in the direction sought with a large enough effect; inconclusive means small, poorly fitted or top-dose-only effect, or another doubt; inactive means no such curve, though single readings can be large; an effect the other way counts as inactive or inconclusive.
SMILES,GLS inhibitor,TCR activator,TSHR antagonist,BRCA1 expr up,p53 reactivation,N370S GC
CC1CCCN(S(=O)(=O)c2csc(C(N)=O)c2)C1 (stereo not drawn),2.6%,11.5%,-139.9*,-0.7%,4.6%,-2.9%
CN(c1ccccc1)c1nc(N)c([N+](=O)[O-])c(N2CCCC2)n1,-1.8%,-6.4%,-0.7,11.2µM*,?,6.5%
Cc1ccc(NC(=O)Nc2cccc(F)c2)nc1,-1.3%,-0.5%,0.7,3.16µM*,11.9%,?
CCc1ccc(NC(=O)c2nc(SCc3ccccc3F)ncc2Cl)cc1,·,·,·,2.6%,·,·
Cc1ccccc1OCC(O)Cn1nnc2ccccc21 (stereo not drawn),-10.5%,3.6%[46.1 µM],-0.1,12.6µM*,?,0.4%
COC(=O)c1nc2n(n1)C(c1cccc(Cl)c1)C1=C(CCCC1=O)N2 (stereo not drawn),14.8%,3.1%,-85.4*,2.0%,-5.2%,-11.6%
Cc1cccc(NC(=O)c2oc3ccc(S(=O)(=O)N4CCC5(CC4)OCCO5)cc3c2C)c1C,2.6%,·,·,·,·,·
CCN1C(=O)/C(=C\N(C)C)NC1=S,28.7%,8.6%[46.1 µM],-1.6,-42.6%,-9.5%,-1.2%
O=C(CCc1nnc(CCCc2ccccc2)o1)NCCCC1CCCC1,-6.4%,-5.1%,-3.1,12.6µM*,10.7%,-4.4%
O=C(c1ccc(C(=O)N2CCCc3ccccc32)s1)N1CCCc2ccccc21,5.8%,2.3%,2.7,-29.8%,2.9%,·
NS(=O)(=O)c1ccc(CNC(=O)CCSCCC(=O)NCc2ccc(S(N)(=O)=O)cc2)cc1,3.9%,-0.7%,12.3,0.0%,2.2%,4.2%
COc1cc(/C=C/C(=O)O[C@H]2CC[C@]34C[C@]35CC[C@]3(C)[C@@H]([C@H](C)CCC=C(C)C)CC[C@@]3(C)C5CCC4C2(C)C)ccc1O (stereo partly drawn),-3.3%,·,·,·,·,·
CCOC(=O)C1(Cc2ccccc2)CCCN(C(=O)C=C(C)C)C1 (stereo not drawn),-6.0%,-1.4%,6.4,?,9.5%,-6.7%
COc1ccc2c(c1)C(NC(C)=O)C(=O)N2CCc1ccccc1 (stereo not drawn),-7.6%,3.6%,-2.8,-7.7%,-1.6%,-11.5%
O=C(O)c1cc(O)c2c(c1)[C@@H]([C@H]1c3cc(C(=O)O)cc(O)c3C(=O)c3c(O[C@@H]4O[C@H](CO)[C@@H](O)[C@H](O)[C@H]4O)cccc31)c1cccc(O[C@@H]3O[C@H](CO)[C@@H](O)[C@H](O)[C@H]3O)c1C2=O,1.78µM*,3.1%,-79.0*,50.0%,-11.9%,·
CCN(CC)c1ccc(/C=N/NC(=O)CNC(=O)C2COc3ccccc3O2)c(O)c1 (stereo not drawn),?,·,-18.2,-84.1%,17.8µM*,-9.1%
CCOc1ccc(C(=O)NCc2ccc3c(c2)CCN3C(=O)c2ccc(C)cc2)cc1OCC,-12.5%,·,·,·,·,·
O=C(OC(c1ccccc1)c1nccc2ccccc12)c1ccccc1 (stereo not drawn),-2.9%,1.4%,·,51.8%,·,·
CCc1cc2c(=O)n(-c3ccccc3)cnc2s1,-0.6%,3.3%,-4.1,17.8µM*,2.8%,22.9%
O=c1cc(-c2ccc(O)cc2)oc2c1ccc1ccccc12,-6.6%,-7.3%,-11.5,35.8%,?,·
O=C(CNc1ccccc1)N/N=C/c1ccc2c(c1)OCO2,86.7%,-2.5%[46.1 µM],7.2,23.3%,?,6.7%
Clc1ccccc1OCCn1nnc2ccccc21,7.5%,1.5%,-32.2,11.2µM*,·,0.1%
Cc1occc1C(=O)NCCCc1ccccc1,-0.9%,-7.5%,2.7,12.6µM*,?,2.9%
CC(C)OCCCn1c(=O)c2ccccc2n2c(CCC(=O)NC3CCN(Cc4ccccc4)CC3)nnc12,5.0%,1.2%,-125.4*,-6.1%,-3.9%,-2.7%
CN(C)C(=O)CSc1nnc(CCN)o1,4.6%,-6.1%,2.9,-6.2%,-2.3%,-3.0%
SMILES,GLS inhibitor,TCR activator,TSHR antagonist,BRCA1 expr up,p53 reactivation,N370S GC
CCOC(=O)CSc1nc2cc(C)ccc2cc1C#N,-3.9%,4.0%,-13.5,12.2%,16.3%,-23.4%
O=C(NC(Nc1nc2ccc([N+](=O)[O-])cc2s1)(C(F)(F)F)C(F)(F)F)c1ccccc1Cl,-4.1%,4.8%,-83.2*,-61.7%,0.9%,-13.9%
COc1cccc2sc(NN)nc12,14.1µM*,5.6%,-9.4,-2.6%,1.4%,0.5%
C/C(=N\NC(=O)c1ccn(C)n1)c1cccc(NC(=O)c2ccc(C)s2)c1,1.8%,-0.7%[46.1 µM],3.5,11.2µM*,-5.7%,-17.3%
Cc1cc(C(=O)COC(=O)c2ccc(O)cc2)c(C)n1CC1CCCO1 (stereo not drawn),-0.3%,-2.0%,-7.2,?,-0.7%,-7.7%
COC(=O)c1ccc(NC(=O)c2cccc(OC)c2)cc1,-5.7%,1.5%,33.3,2.51µM*,?,24.2%
CCN(Cc1ccccc1)C(=O)Nc1ccc2c(c1)N(C)C(=O)c1ccccc1S2,-5.1%,·,·,·,·,·
C(=C\c1ccnc2ccccc12)/c1ccc2c(c1)OCO2,·,·,·,23.6%,·,·
CN(C)C(=O)c1ccc(-c2ccc3ncnc(N4CCOCC4)c3c2)cc1,·,·,·,·,·,-7.3%
CC(C)(C)C(=O)CSc1n[nH]c(-c2ccccc2)n1,·,·,·,7.94µM*,·,·
O=C1c2nc3cc(-c4ccccc4)[nH]n3c(=O)c2CN1Cc1ccccc1,-7.5%,9.4%,-0.5,-1.8%,3.2%,13.7%
COC(=O)[C@@H](Cc1c[nH]c2ccccc12)NC(=O)c1ccc2c(c1)OCO2,-4.2%,9.6%,-0.8,3.55µM*,8.4%,-4.2%
COc1ccc(NC(=O)c2cc3ccccc3o/c2=N\NS(=O)(=O)c2ccc(C)cc2)cc1,0.8%,3.3%,-0.5,5.01µM*,?,-9.9%
O=[N+]([O-])c1cccc(/C=N/N2CCN(c3ccccn3)CC2)c1,6.2%,3.1%[46.1 µM],4.2,8.91µM*,24.6%,5.1%
O=C(NCCc1ccccc1)c1ccc(Cl)c([N+](=O)[O-])c1,-0.5%,·,9.4,3.98µM*,6.3%,2.2%
CCOc1ccc(-c2noc(-c3cccnc3)n2)cc1OC,0.7%,1.6%,-6.1,8.91µM*,?,2.8%
COc1cc(SC)ccc1C(=O)Nc1ccc(C)cc1C,1.6%,-3.0%[46.1 µM],-8.2,7.94µM*,?,1.9%
COc1ccc(NC(=O)c2cc(-c3cccs3)on2)cc1OC,4.2%,·,-8.5,62.6%,?,6.5%
COc1cccc(/C=N/Nc2nc3ccccc3n3cnnc23)c1O,11.0%,0.7%[46.1 µM],-5.4,-50.7%,31.6µM*,-12.0%
O=C(CCSc1ccccc1Cl)Nc1cccc([N+](=O)[O-])c1,-6.7%,1.3%[46.1 µM],-3.3,?,?,?
Cc1ccc(OC(=O)COc2ccccc2C)c(-n2nc3ccccc3n2)c1,30.0%,0.8%[46.1 µM],-23.3,?,39.8µM*,-1.3%
Cc1ccc(/C(=C\CN2CCCC2)c2cccc(/C=C/C(=O)O)n2)cc1,3.5%,·,·,·,·,·
O=C(O)c1cc(Cl)c2c(c1)[C@@H]1C=CC[C@@H]1[C@H](c1ccc(S(=O)(=O)N3CCOCC3)cc1)N2,12.6µM*,3.9%[46.1 µM],-18.8,-17.6%,2.2%,4.0%
CCCCC#Cc1nc(NC)c2ncn([C@@H]3O[C@H](CO)[C@@H](O)[C@H]3O)c2n1,·,·,-7.8,·,·,·
CC(=O)c1ccc(NS(=O)(=O)c2cc3[nH]c(=O)c(=O)[nH]c3cc2C)cc1,-0.5%,·,·,·,·,·
O=C(CSc1nc2cc(Cl)ccc2o1)Nc1ccc(N2CCOCC2)cc1,-2.1%,2.8%,25.5,12.6µM*,?,6.7%
